Measurements published in PubChem BioAssay AID1835 (Johns Hopkins Ion Channel Center, 2009).
About 750 (31%) of roughly 2,400 compounds were called active. The list shows a part of the results. Values without a mark were called inactive.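 Rule for the calls: active = median signal gain over dofetilide-blocked control wells reaching their mean plus 3 SD, so readout 1 at least 0; inactive = the rest.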

What follows are molecules tested against Voltage-gated inwardly rectifying potassium channel KCNH2 (Homo sapiens) (UniProt Q12809) (assay: modulators restoring hERG flux under dofetilide – cell-based, thallium flux, duplicate retest, dofetilide IC70, confirmation (AID 1835)). Settings: hERG cell line, FluxOR thallium flux, dofetilide-blocked; at 10 µM; hits give high values.
Chain of Voltage-gated inwardly rectifying potassium channel KCNH2 (Homo sapiens) (Q12809 whole entry, looked up): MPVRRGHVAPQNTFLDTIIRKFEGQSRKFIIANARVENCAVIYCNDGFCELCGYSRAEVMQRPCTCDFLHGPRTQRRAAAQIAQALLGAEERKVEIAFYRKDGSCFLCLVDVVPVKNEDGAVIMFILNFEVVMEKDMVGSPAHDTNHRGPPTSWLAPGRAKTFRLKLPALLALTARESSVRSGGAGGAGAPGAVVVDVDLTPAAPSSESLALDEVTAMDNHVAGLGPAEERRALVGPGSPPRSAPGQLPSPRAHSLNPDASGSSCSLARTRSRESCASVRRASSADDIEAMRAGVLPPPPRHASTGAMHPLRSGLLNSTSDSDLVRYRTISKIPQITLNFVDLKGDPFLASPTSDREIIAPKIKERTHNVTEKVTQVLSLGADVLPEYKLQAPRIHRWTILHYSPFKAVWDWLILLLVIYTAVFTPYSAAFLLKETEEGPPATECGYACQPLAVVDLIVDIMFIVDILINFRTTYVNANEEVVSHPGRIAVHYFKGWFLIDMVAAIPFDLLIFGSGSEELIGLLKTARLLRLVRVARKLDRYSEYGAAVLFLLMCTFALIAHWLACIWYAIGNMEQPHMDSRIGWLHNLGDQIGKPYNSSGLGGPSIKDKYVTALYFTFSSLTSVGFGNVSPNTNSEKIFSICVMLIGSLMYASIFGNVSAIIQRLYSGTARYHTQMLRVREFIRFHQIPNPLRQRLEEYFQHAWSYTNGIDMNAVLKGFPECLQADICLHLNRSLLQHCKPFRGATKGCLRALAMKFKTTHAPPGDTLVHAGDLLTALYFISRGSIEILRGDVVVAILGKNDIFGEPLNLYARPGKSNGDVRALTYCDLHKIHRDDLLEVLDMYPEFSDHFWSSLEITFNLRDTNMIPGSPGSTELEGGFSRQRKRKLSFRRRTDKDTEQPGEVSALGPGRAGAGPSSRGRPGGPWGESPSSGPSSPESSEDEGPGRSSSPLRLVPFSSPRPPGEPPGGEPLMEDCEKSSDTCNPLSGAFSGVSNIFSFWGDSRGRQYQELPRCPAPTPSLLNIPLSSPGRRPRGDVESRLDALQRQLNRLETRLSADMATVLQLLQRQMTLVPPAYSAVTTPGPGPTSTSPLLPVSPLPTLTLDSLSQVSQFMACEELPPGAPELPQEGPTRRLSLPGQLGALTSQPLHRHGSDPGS

SMILES | activity increase over dofetilide control, less the hit threshold
CCOc1cc(N2CCOCC2)c(OCC)cc1NC(=O)Cn1nc(C)c([N+](=O)[O-])c1C | 16% (active)
CCOc1ccc(C(=O)N(CN2CCCC2=O)c2ccc(C)cc2)cc1 | 10% (active)
Cc1ccc(-n2ncc3c(SCC(=O)NNC(=O)c4ccco4)ncnc32)cc1 | -4%
O=C(/C=C/c1ccccc1)CC(=O)c1ccccc1O | 11% (active)
S=C(NCCc1ccccc1)NCCN1CCOCC1 | -10%
O=C(Nc1nc2c(F)cc(F)cc2s1)C1COc2ccccc2O1 (configuration not stated) | -6%
Cc1ccc(C)c(N2CCN(S(=O)(=O)c3ccc(-c4ccc(=O)[nH]n4)o3)CC2)c1 | -11%
CCN1C(=O)/C(=C/c2ccc(C)s2)NC1=S | 14% (active)
O=[N+]([O-])c1cc(F)c2cccnc2c1O | -6%
Cc1cc(C(=O)NNC(=O)c2cccs2)nn1C(C)(C)C | -1%
CCOC(=O)C(=CNc1ccc(N2CCOCC2)cc1)C(=O)OCC | 0%
O=C(CCc1ccccc1)Nc1nnc(-c2ccccn2)o1 | -12%
Cc1ccccc1OCC(=O)NNC(=O)c1ccc2c(=O)n3c(nc2c1)CCC3 | -21%
O=C(NC(=S)N1CCN(c2ccccc2)CC1)c1c(F)cccc1F | -9%
Cc1noc(C)c1COc1cccc(C(=O)NCc2cccc(Cl)c2)c1 | -18%
CCc1nc(C)ccc1OCC(=O)N1CCc2c([nH]c3ccccc23)C1c1ccccn1 (configuration not stated) | -24%
O=C(O)CSc1nc2ccccc2nc1Cc1ccccc1F | 5% (active)
CCCN(CCC)C(=S)NC(=O)c1ccc(Cl)cc1Cl | 60% (active)
S=C(NCCc1ccccc1)N/N=C/c1c(Cl)cccc1Cl | -12%
CCOC(=O)C1=C(O)c2ccccc2C(=O)/C1=C\c1ccc(CC)cc1 | 28% (active)
Cn1c(=O)cc(-c2ccccc2)c2ccccc21 | -28%
CN(C(=O)CCc1ccccc1)c1nnc(-c2ccncc2)s1 | -24%
O=C(Nc1ccc(NC(=O)C2CC2)nc1)c1cccs1 | -21%
CCSc1nnc(NC(=O)CC(C)C)s1 | 3% (active)
CN1C(=O)NC(c2cccc([N+](=O)[O-])c2)C2=C1CC(C)(C)CC2=O (configuration not stated) | -14%
COc1cccc(C(=O)NNC(=O)C(=O)Nc2ccc(OC)cc2OC)c1 | 19% (active)
CCOC(=O)c1nnsc1NC(C)=O | -13%
